Over roughly 33,000 sequences, “E-score (-0.5 to 0.5)” has its median near -0.056; the highest 2% begin near 0.38. This is one part of a sample in which the highest values are shown more often than they occur.
These sequences were tested against Stb4 (UniProt P50104) (assay: PBM E-score (8-mer binding enrichment) (E-score (-0.5 to 0.5)); higher = stronger / more preferred TF binding). Conditions: protein concentration: 200 nM; construct: GST-DNA-binding domain.
Outline: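 Masliner-normalised scans of fluorescent anti-GST signal were the basis for scoring. That signal came from GST-tagged yeast transcription factors applied at about 100-200 nM to double-stranded universal all-10-mer Agilent arrays on fresh or once-stripped slides. Each ungapped eight-base word, pooled with its reverse complement, received an E-score from the Universal PBM Analysis Suite.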

Chain of UniProt P50104 (P50104 whole entry, the tested form may be a part): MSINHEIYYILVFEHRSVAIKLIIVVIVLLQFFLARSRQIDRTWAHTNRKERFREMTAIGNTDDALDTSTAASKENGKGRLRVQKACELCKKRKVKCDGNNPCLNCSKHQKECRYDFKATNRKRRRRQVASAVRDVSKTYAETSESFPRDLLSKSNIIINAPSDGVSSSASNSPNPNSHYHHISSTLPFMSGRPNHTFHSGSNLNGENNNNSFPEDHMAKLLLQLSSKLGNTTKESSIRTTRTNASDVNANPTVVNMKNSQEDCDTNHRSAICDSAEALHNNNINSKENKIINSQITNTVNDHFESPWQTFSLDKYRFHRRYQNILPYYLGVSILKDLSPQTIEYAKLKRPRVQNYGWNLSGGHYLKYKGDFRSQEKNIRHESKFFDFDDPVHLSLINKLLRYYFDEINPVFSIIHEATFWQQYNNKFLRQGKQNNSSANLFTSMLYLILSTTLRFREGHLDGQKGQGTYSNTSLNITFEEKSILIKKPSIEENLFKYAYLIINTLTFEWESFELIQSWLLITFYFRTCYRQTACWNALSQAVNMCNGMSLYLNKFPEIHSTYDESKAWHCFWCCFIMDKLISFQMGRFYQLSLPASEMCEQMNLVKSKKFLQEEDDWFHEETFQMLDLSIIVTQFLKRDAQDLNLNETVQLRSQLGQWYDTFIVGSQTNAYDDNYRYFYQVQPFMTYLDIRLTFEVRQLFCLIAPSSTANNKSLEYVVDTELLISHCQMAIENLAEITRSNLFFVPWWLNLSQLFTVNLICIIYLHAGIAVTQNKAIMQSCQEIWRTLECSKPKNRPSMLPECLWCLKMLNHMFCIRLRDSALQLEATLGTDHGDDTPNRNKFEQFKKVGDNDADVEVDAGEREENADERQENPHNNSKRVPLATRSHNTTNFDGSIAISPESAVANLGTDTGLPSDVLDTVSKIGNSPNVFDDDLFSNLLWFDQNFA

Row | Sequence | PBM E-score
1 | GCGAGATA | 0.026
2 | GAGTACTC | -0.00922
3 | TCTCGGCA | 0.446
4 | AACTTGCC | 0.139
5 | AGTATCCA | 0.0731
6 | GATGTGGC | -0.0114
7 | CGATCCTA | -0.0737
8 | CTTCGAAC | -0.00115
9 | CAGATAGC | -0.0171
10 | GTCGGAGA | 0.294
11 | GGCAGTGA | 0.0105
12 | ACGGAAGA | 0.349
13 | CCTATTGC | -0.0913
14 | AATTTCCT | -0.0502
15 | ACTTCGAA | -0.167
16 | AGGCTAGC | -0.217
17 | CGGGCTGA | 0.0911
18 | ACTTCGGC | 0.392
19 | CATCCGTC | 0.308
20 | CGATCGCC | 0.0955
21 | GCCCGACA | 0.187
22 | CCTTTCAA | -0.112
23 | ATTGGTTC | 0.0474
24 | CTTGACGA | -0.0253
25 | CCACCACG | -0.109

Row | Sequence | PBM E-score
26 | CAAGTTTA | -0.136
27 | TACCGGAA | 0.394
28 | ACTTCGCC | -0.0357
29 | AATCCGAA | 0.42
30 | AGAAAGGG | -0.138
31 | ACTGAATG | 0.0782
32 | ATTTATGC | -0.126
33 | CATCCCGG | 0.342
34 | CACATCCC | 0.187
35 | AACCGAAG | 0.362
36 | ACATTTCC | 0.141
37 | TTGCACAA | -0.231
38 | AACATTCA | -0.00804
39 | CGAGCGCG | 0.235
40 | CCGGAACG | 0.424
41 | ATTCTTTC | -0.0171
42 | AATCCTTA | -0.0563
43 | AGGACCCC | -0.0529
44 | ATGCGAGG | -0.224
45 | CCTCCGCG | 0.159
46 | CTCGGAGC | 0.395
47 | CGTCCGGC | 0.253
48 | GGAGCCGA | 0.379
49 | ATCTCGGG | 0.449
50 | ACTTTCGA | -0.0194

Row | Sequence | PBM E-score
51 | CCGAGCGC | 0.44
52 | TGGAACCA | 0.0635
53 | TCCGTTAA | 0.259
54 | CCATGCGG | -0.0615
55 | ACTAGGGG | -0.0854
56 | TACGAAAA | -0.0536
57 | CCATTGAC | -0.243
58 | CCGGATAA | 0.452
59 | CGGACCTC | 0.124
60 | ATTTCGCG | 0.0954
61 | CACGGAGA | 0.14
62 | CGAGATGC | 0.0535
63 | AGGCTCGA | -0.126
64 | TCCGCCGA | 0.403
65 | ACAGCCAA | -0.135
66 | AAATCGGG | 0.317
67 | CCCTCTAA | -0.182
68 | CTCGGGTA | 0.478
69 | AGTCTCGA | -0.0187
70 | ATGGCAGC | -0.171
71 | GCTCCGAA | 0.4
72 | ACGGAAGC | 0.337
73 | GTACTGTA | -0.171
74 | CGTTCGTA | -0.0524
75 | AAGGCTAG | -0.127

Row | Sequence | PBM E-score
76 | GTTTCCCA | -0.0576
77 | CTCTCGAC | -0.293
78 | ACTTATCT | -0.211
79 | ATGTTCCG | 0.448
80 | GCTTGAGA | -0.312
81 | AGCTCGCG | -5e-05
82 | CCACCTAC | -0.246
83 | CCGCAAGA | 0.151
84 | ATTACCAG | -0.105
85 | AGGCAGAC | -0.1
86 | AGTATCCC | -0.0361
87 | CGAGACGC | 0.14
88 | ACCGAACA | 0.313
89 | TTCAGAAA | -0.23
90 | AGCTGCAA | -0.0718
91 | ATACCCCG | 0.205
92 | GGTTCGAA | -0.0143
93 | ATGATCCG | 0.397
94 | CGTCGGAG | 0.275
95 | CGTTCAGC | -0.00077
96 | TACCGAAA | 0.385
97 | CTAAAATC | -0.12
98 | GGAAGTGA | 0.245
99 | AGTTCGGA | 0.442
100 | GTCCGGAC | 0.283

Row | Sequence | PBM E-score
101 | CCATTGGA | -0.213
102 | ACCTCGAG | -0.0838
103 | GACCTGTA | -0.0511
104 | GCGAGTGA | -0.0567
105 | GTACTGAC | -0.0527
106 | TCATCGGA | 0.403
107 | ATACCGAA | 0.392
108 | AGTAGGGG | 0.0719
109 | AACTTGGC | -0.109
110 | AGAGGATG | -0.0042
111 | CGGTGGAG | 0.121
112 | AAAGGCGA | -0.0639
113 | CCGATCCC | 0.34
114 | ATTGGATC | -0.0271
115 | AATCCCGC | 0.225
116 | ACCAGCCG | 0.256
117 | AACCGACG | 0.304
118 | TAAATGGA | -0.104
119 | GGTGCCCA | -0.147
120 | CCGGCCCA | 0.17
121 | AGATACAC | -0.107
122 | AGCATTGG | -0.12
123 | CACTCGTC | 0.0228
124 | ACTTCGCA | -0.156
125 | CATAACCC | 0.051

Row | Sequence | PBM E-score
126 | GTGCCGAA | 0.441
127 | ACTATACG | 0.00583
128 | AGACCGTG | -0.0481
129 | CCCTGCTA | -0.236
130 | CGGATCTC | 0.3
131 | ACATCACC | 0.0212
132 | AGTCACAA | -0.173
133 | AGGCTCGG | 0.432
134 | GTGTCGGA | 0.395
135 | AATCGAAT | 0.00368
136 | AGATAAAC | 0.00284
137 | CGGAAACG | 0.384
138 | GTCGGACA | 0.22
139 | AACACCGG | 0.248
140 | CCTATGAG | -0.227
141 | CCCGGAAC | 0.416
142 | AAACTCGG | 0.419
143 | CTAGATAC | 0.0146
144 | ATTAGCCG | 0.4
145 | GCCTGCAA | -0.18
146 | CTGCCGAC | 0.331
147 | ATCTCGCC | 0.0501
148 | AACCAAGC | -0.109
149 | CACACTAA | -0.194
150 | TAAGCCGA | 0.392

Row | Sequence | PBM E-score
151 | ACGCCGAA | 0.317
152 | AAAGGGTC | -0.0434
153 | AGCCGGGC | 0.166
154 | AAGATCCG | 0.41
155 | ACGGAACC | 0.328
156 | ATTCGGGC | 0.301
157 | ATCCTCGG | 0.417
158 | ATCTCGGC | 0.442
159 | GTTCCCCA | -0.244
160 | GTGAGTTA | -0.211
161 | GCAACGAC | 0.0391
162 | CACGAACC | -0.198
163 | CGGTAACA | 0.238
164 | AGTTTCCC | 0.132
165 | GGCGAACC | -0.0255
166 | CCGAAAGA | 0.388
167 | CTTTCTGA | -0.25
168 | GTATCCTA | -0.107
169 | AGACCTTG | -0.312
170 | CTTTCGTA | -0.177
171 | AGCCGAAT | 0.426
172 | CGGATAGC | 0.394
173 | GGTCTAAC | 0.0261
174 | TAGCCCGA | 0.245
175 | ATTACCCC | 0.133

Row | Sequence | PBM E-score
176 | GCCTACGC | -0.306
177 | CTACAGTC | -0.214
178 | ATTGCCGA | 0.451
179 | GTACCCGA | 0.437
180 | ACTACTTG | -0.195
181 | AATGTCCC | 0.169
182 | GTCTATTA | -0.00563
183 | AGAGAACT | -0.114
184 | GTAAGTAC | 0.00926
185 | ATTTCCTG | -0.0528
186 | CAATCGGA | 0.374
187 | CATTCTCA | 0.0317
188 | TCAGGGCA | -0.18
189 | CCGTTCCC | 0.273
190 | AGAGACCC | -0.0488
191 | ACATCCGA | 0.486
192 | AGTATCCG | 0.436
193 | AAGCCAAA | -0.0671
194 | GCGAACGC | -0.0479
195 | CGCCACAA | -0.0226
196 | GCTCCGAC | 0.238
197 | ACTCATCT | -0.224
198 | AACTCCGG | 0.352
199 | CCCTACAA | -0.218
200 | CATCAGGC | -0.149

Row | Sequence | PBM E-score
201 | ATTCCGTC | 0.285
202 | AACCACAG | -0.177
203 | GGAGTATA | 0.235
204 | ACACGAGT | -0.0741
205 | CGGAATTA | 0.401
206 | GAAGTGTA | -0.107
207 | AAGGTACA | -0.341
208 | TCGGTTAA | 0.44
209 | AGTATCGA | -0.072
210 | AGCCGAGA | 0.436
211 | ATCCGGAC | 0.336
212 | AACCATGT | 0.0503
213 | CATCCGCA | 0.314
214 | GTCCCGAC | 0.376
215 | TCCGACCA | 0.388
216 | AGTCCGAC | 0.11
217 | TGATATCA | -0.281
218 | CCGAGACG | 0.41
219 | GACCTGGA | -0.196

Source: the supplement of paper PMC3334620
